“And” between values parts separate entries of the source, which are not always exact repeats. Equal values may be shown once. Inconclusive results are not listed. Where a call stands in place of a potency, no number is given. The source made the active and inactive calls. Unless noted, calls follow the shape of the dose curve; as a rule, active = well fitted curve in the direction sought with a large enough effect; inconclusive = small, poorly fitted or top-dose-only effect, or another doubt; inactive = no such curve, though single readings can be large; an effect the other way counts as inactive or inconclusive.
What was measured:
[1] = Validation of Assay for Modulators of Lamin A Splicing (AID 1459; active = well fitted curve in the direction sought with a large enough effect in the signal ratio; the % refers to the signal ratio;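 also: cells exposed to compound for two days before reading; ratio rise marks activators and ratio drop marks inhibitors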)
How it was run: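 S3 HeLa cells stably expressing a lamin A-EGFP splicing minigene and DsRed2 were seeded at 600 cells/well in Opti-MEM with 2% FBS, pin-dosed, and incubated 48 hrs at 37 °C, 5% CO2. Laser-scanning cytometry (488 nm) gave GFP/RFP total intensity ratio.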

[2] = qHTS Assay for Lipid Storage Modulators (AID 1519; calls by dose curve); details: Drosophila S3 cells, BODIPY lipid droplet/cell ratio, laser cytometry, cells loaded with oleic acid
How it was run: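 Cells seeded at 5,000 per well were treated with compounds over a concentration series and loaded with oleic acid (400 uM, as added). Lipid droplet fluorescence (488 nm excitation, 500-530 nm channel) was read by laser-scanning cytometry and normalized to 20 uM Triacsin C.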

[3] = target: Endonuclease 4 (Escherichia coli (strain K12)) (UniProt P0A6C1); experiment: Counterscreen for APE1 Inhibitors: qHTS Validation Assay for Inhibitors of Endonuclease IV (AID 1708)
How it was run: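 Read-out: fluorescence rise (ex 525/em 598 nm) from incision of a TAMRA/BHQ-2 double-stranded THF abasic-site substrate (50 nM), measured kinetically; third-minus-first read difference gave reaction progress. Enzyme 2 nM.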

[4] = qHTS for differential inhibitors of proliferation of Plasmodium falciparum line 7G8 (AID 1815);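 also: parasite growth measured after three days of incubation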; also: potency is read from the fitted curve at half-maximal effect
[5] = qHTS for differential inhibitors of proliferation of Plasmodium falciparum line GB4 (AID 1816); details: Potency: Plasmodium falciparum GB4 proliferation inhibition;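 also: parasite growth measured after 72 h incubation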; also: potency is read from the fitted curve at half-maximal effect
[6] = target: alpha-glucosidase (Oryza sativa, rice) (UniProt Q653V4); experiment: Counterscreen for Glucocerebrosidase Inhibitors: qHTS Assay for Rice alpha-Glucosidase at pH 5.0 (AID 997)
How it was run: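 Endpoint fluorogenic assay at pH 5.0: compounds (0.7 nM to 77 uM) titrated against 4 nM rice enzyme and 400 uM 4-MU-alpha-glucoside for 20 min at room temperature; NaOH/glycine stop, read ex 365/em 440 nm, Hill-fitted AC50.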

[7] = target: Alpha-galactosidase (Coffea arabica) (UniProt Q42656); experiment: Counterscreen for Glucocerebrosidase Inhibitors: qHTS Assay for Coffee Bean alpha-Galactosidase at pH 5.9 (AID 998)
Sequence of Alpha-galactosidase (Coffea arabica) (Q42656 whole entry, looked up): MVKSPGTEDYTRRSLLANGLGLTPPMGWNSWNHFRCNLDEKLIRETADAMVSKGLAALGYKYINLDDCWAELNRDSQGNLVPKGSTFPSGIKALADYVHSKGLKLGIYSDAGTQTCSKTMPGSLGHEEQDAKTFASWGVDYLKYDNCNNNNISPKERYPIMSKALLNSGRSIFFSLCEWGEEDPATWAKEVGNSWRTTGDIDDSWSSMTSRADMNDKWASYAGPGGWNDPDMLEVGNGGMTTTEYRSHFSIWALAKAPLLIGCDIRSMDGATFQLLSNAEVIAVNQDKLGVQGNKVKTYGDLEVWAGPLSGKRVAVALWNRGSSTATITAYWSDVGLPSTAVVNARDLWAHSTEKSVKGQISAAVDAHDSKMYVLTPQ
How it was run: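 Enzyme 2 nM + cpd (0.7 nM–77 uM titration) + 4-MU-alpha-Gal 80 uM, pH 5.9 citrate/Tween-20, RT 20 min, NaOH/glycine stop pH 10, fluor 365/440. Normalized to no-enzyme and full-activity controls; Hill-fit AC50.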

[8] = target: DNA repair nuclease/redox regulator APEX1 (Homo sapiens) (UniProt P27695); experiment: qHTS Validation Assay for Inhibitors of the Human Apurinic/apyrimidinic Endonuclease 1 (APE1) (AID 1705;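 also: TAMRA fluorescence gain over two minutes as APE1 cuts a quenched THF abasic duplex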)
Sequence of DNA repair nuclease/redox regulator APEX1 (Homo sapiens) (P27695 whole entry, looked up): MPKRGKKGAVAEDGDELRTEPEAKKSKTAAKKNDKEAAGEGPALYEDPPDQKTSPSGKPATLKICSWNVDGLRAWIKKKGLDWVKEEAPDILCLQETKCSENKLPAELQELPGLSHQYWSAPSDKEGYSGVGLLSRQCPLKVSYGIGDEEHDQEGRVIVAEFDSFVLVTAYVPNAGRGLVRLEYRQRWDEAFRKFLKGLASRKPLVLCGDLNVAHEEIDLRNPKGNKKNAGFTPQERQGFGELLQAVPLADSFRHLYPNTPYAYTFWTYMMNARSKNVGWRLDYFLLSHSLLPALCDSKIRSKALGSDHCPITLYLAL
How it was run: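 Human APE1 was preincubated with compound for 15 min at room temperature, then 50 nM (final) THF-abasic double-stranded DNA substrate bearing 5'-TAMRA and 3'-BHQ-2 was added. Incision-driven fluorescence rise (ex 525/em 598 nm) was read kinetically.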

[9] = Counterscreen for APE1 Inhibitors: Fluorescent Dye Displacement Validation Assay (AID 1707)
How it was run: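 Reaction mixture of 250 nM Thiazole Orange and 50 nM double-stranded abasic-site DNA was dispensed, compounds were pin-transferred, and fluorescence was read at endpoint (480 nm ex, 540 nm em). Reduced fluorescence indicated dye displacement by DNA binding.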

[10] = measured here: cell count channel max response
[11] = measured here: lipid channel max response

SMILES	outcome [1]	activity change, negative = inhibition ([2]; at 57.5 µM (top of the series))	max response [2, 10]	max response [2, 11]	Potency [3]	Potency [4]	Potency [5]	outcome [6]	outcome [7]	Potency [8]	Potency [9]	activity change, negative = inhibition ([2]; at 25.7 µM (top of the series))
NC(=O)CN1CC(O)CC1=O (centres undefined)	inactive	3.41% (inactive)	18.3%	20.4%	inactive	inactive	inactive	–	–	–	–	–
O=C(O)Cc1cnc[nH]1	inactive	-0.977% (inactive)	21.8%	19%	–	inactive	inactive	inactive	inactive	inactive	–	–
C[N+]1(C)C2CCC1CC(OC(=O)C(CO)c1ccccc1)C2 (centres undefined)	inactive	-1.3% (inactive)	-18.3%	-18.4%	inactive	inactive	inactive	–	–	inactive	–	–
C[C@]12N[C@H](Cc3ccccc31)c1ccccc12	inactive	-1.18% (inactive)	51.7%	40.7%	inactive	–	1.78 µM (active)	inactive	inactive	inactive	–	–
NCCc1c[nH]c2ccccc12	inactive	5.62% (inactive)	8.58%	17.6%	inactive	–	–	inactive	inactive	inactive	–	–
C[C@@H]1O[C@H](C[N+](C)(C)C)C[C@H]1O	inactive	-2.01% (inactive)	40.6%	38%	inactive	inactive	inactive	inactive	inactive	inactive	inactive	–
Cc1nccc2c1[nH]c1ccccc12	inactive	2.54% (inactive)	6.61% and 77.2%	6.19% and 80.2%	inactive	14.1 µM (active)	12.6 µM (active)	inactive	inactive	–	–	0.405% (inactive)
O=C(Cc1ccc(Cl)c(Cl)c1)N1CCCCC1CN1CCCC1 (centres undefined)	inactive	3.16% (inactive)	16.5%	19.9%	inactive	5.01 µM (active)	–	–	–	inactive	–	–
Cn1cnc(CCN)c1	inactive	1.27% (inactive)	34.2%	35.2%	inactive	inactive	inactive	inactive	inactive	inactive	–	–
CCCN(CCC)[C@@H]1CCc2ccc(O)cc2C1	inactive	-4.72% (inactive) and 0.978% (inactive)	-36.9% and -10.5%	-41.2% and -9.44%	inactive	8.91 µM (active)	14.1 µM (active)	inactive	inactive	inactive	–	–

— PubChem BioAssay (NCATS)
